Assay outcomes: PubChem, several laboratories
Only some compounds are listed: those with a hit (about 2.3% of all), similar ones and a draw of the others.
Mcl-1 Bim block: human Bim-Mcl-1 interaction inhibition; Q07820; Bead-based flow cytometry, Bim peptide-Mcl-1 binding; inhibition, % at 10 µM; hit rate 0.1% among 190,000; AID 1009; in the data active means inhibition above about 40%;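 further: 0% = no compound tracer wells and 100% = peptide blocker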
Target sequence (Q07820 whole entry, looked up): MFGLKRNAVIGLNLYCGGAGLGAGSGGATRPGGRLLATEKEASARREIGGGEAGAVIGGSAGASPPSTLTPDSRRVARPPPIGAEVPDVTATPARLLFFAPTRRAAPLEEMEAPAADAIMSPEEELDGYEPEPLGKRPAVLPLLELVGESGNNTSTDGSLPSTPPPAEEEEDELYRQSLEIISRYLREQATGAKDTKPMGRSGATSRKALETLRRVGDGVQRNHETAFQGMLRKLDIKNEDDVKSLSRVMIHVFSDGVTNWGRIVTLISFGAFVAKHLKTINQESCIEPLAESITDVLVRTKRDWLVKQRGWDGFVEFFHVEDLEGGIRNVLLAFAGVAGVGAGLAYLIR
MCL1 BIM primary: disrupts human MCL1 binding to BIM-BH3 peptide; hit rate 0.68% among 320,000; Q07820; inhibition, % at 10.9 µM; AID 2057; GST-MCL1 / FITC-Bim-BH3 fluorescence polarization;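 active means inhibition above the mean inhibition of all tested compounds plus 3 SD, set per campaign, cut at about 40% in these data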;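 further: 0% = DMSO wells and 100% = unlabeled Bim-BH3 peptide control; higher means more loss of mP so more displacement of Bim peptide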
Mcl1 Bid PPI: disrupts binding of human Mcl-1 to Bid peptide; AID 1021; Q07820; inhibition, % at 21.7 µM; hit rate 0.97% among 220,000; TR-FRET Mcl-1/Bid-Dy647 peptide binding, 1536-well;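 active means compounds that cut the binding signal by more than half at the single screening dose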;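 further: His-tagged Mcl-1 with europium anti-His antibody binding Bid BH3 peptide; 0% = Mcl-1 plus peptide wells and 100% = peptide-only wells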
GLD-1 TGE inh: GLD-1-TGE RNA interaction inhibition (C. elegans) | Q17339 | purified GLD-1 + fluorescein TGE RNA, fluorescence polarization | inhibition, % at 5.96 µM | hit rate 0.44% among 320,000 | AID 2280;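 active means percent inhibition above a per-plate cutoff, the plate mean of test compounds plus 3 SD, cut at about 30% in these data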;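 further: 0% = DMSO wells with GLD-1 and probe and 100% = wells lacking GLD-1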
Mcl1 Noxa PPI: Mcl-1/Noxa interaction inhibition; TR-FRET Mcl-1/Noxa peptide binding, 2 h; inhibition, % at 21.7 µM; hit rate 1.5% among 220,000;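 active means compounds that cut the protein-peptide binding signal by more than 50% relative to plate controls in a single-dose test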;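 further: His-tagged Mcl-1 with rhodamine Noxa BH3 peptide and terbium anti-His antibody; 0% = Mcl-1 plus Noxa peptide wells and 100% = peptide-only wells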
Bcl-xL primary: blocks human Bcl-xL binding to Bim BH3 peptide; hit rate 0.7% among 320,000; Q07817; AID 2129; GST-Bcl-xL / FITC-Bim BH3 peptide fluorescence polarization; inhibition, % at 10.9 µM;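 active means inhibition above the mean of all tested compounds plus 3 SD, cutoff set per campaign, cut at about 30% in these data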;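 further: 0% = DMSO wells and 100% = unlabeled Bim-BH3 peptide competitor; inhibitors lower millipolarization by displacing the labeled peptide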
Target sequence (Q07817 whole entry, looked up): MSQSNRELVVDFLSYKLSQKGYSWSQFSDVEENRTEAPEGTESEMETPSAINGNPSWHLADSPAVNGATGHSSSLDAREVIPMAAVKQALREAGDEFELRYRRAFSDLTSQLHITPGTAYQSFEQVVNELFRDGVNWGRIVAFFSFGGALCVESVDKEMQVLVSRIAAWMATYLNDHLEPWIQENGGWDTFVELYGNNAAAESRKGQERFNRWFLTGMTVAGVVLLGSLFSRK
Numbers without * were called inactive; x = no result shown.

SMILES	Mcl-1 Bim block	MCL1 BIM primary	Mcl1 Bid PPI	GLD-1 TGE inh	Mcl1 Noxa PPI	Bcl-xL primary
Cc1cc(C)c2c(n1)SCC(=O)N2CC(=O)Nc1cc(F)ccc1F	x	1.4	x	3.7	x	-0.5
Cc1ccsc1C(=O)OCC(=O)N1CCOCC1	-5.0	2.6	66.7*	7.7	2.0	1.0
CCOC(=O)c1c(C)oc2c1c1c(c3ccccc32)OCN(CCCC(=O)O)C1	x	3.5	-20.9	12.7	52.6*	3.9
CCOc1ccccc1NC(=O)CSc1nnc2ccc(-c3cccnc3)nn12	40.0*	-12.2	-18.7	4.8	-3.2	-6.8
CC(C)c1ccc(NC(=O)Cn2ncn3c(cc4ccccc43)c2=O)cc1	x	14.8	x	2.0	x	11.3
O=C(C[n+]1cc(Br)cc(Br)c1)c1ccc(Cl)cc1	x	-5.2	x	-4.8	x	1.6
COc1ccccc1NC(=O)c1ccc(COc2ccc3c(c2)CCC3)cc1	-5.0	-6.5	2.4	0.7	0.1	-1.5
CN(C)c1ccc(NC(=O)c2cccc(C(=O)Nc3ccc(N(C)C)cc3)n2)cc1	3.0	6.8	-11.8	9.6	85.7*	-0.4
CCOC(=O)C1CSc2[nH]c(=O)sc2C1c1ccccc1 (stereo not drawn)	0.0	6.2	-9.0	0.5	6.4	16.2
Cc1cc(C=O)c(C)n1-c1cccc(C(=O)O)c1	0.0	-2.8	-44.6	-1.7	19.5	1.2
COc1cccc(N2CCN(C(=O)NC3CCCCC3)CC2)c1	-1.0	0.4	94.0*	0.0	10.8	-0.8
O=C1/C(=C/c2ccc([N+](=O)[O-])cc2)C=C(c2ccccc2)N1c1ccc(O)cc1	-3.0	1.6	5.6	-2.4	60.0*	-3.5
CCN1CCN(S(=O)(=O)c2ccc(Cl)c(C(=O)N(C)CCOc3ccc(Cl)cc3)c2)CC1	x	4.4	x	5.3	x	1.0
O=C1Nc2ccccc2/C1=C\C(=O)c1ccccc1	x	-2.3	x	-2.3	x	3.1
COc1ccc(/C=N/n2c(-c3ccccc3)n[nH]c2=S)cc1	x	-9.0	x	1.4	x	-29.1
Cc1ccc(C(=O)CCC(=O)NNC(=O)c2ccccc2O)cc1	x	10.5	x	0.7	x	3.1
O=S1(=O)CCC(NC2CCCC2)C1 (stereo not drawn)	x	5.7	x	0.5	x	5.7
CC(=O)OCCNc1cc(Sc2nc3ccccc3[nH]2)c2nonc2c1[N+](=O)[O-]	-6.0	4.7	-106.3	6.1	61.0*	13.9
CC(O/N=C(\N)c1ccccc1)C(=O)Nc1cccc(C(F)(F)F)c1 (stereo not drawn)	x	x	x	1.9	x	x
CN1CCN(S(=O)(=O)c2ccc(NS(=O)(=O)c3ccccc3)cc2)CC1	x	2.5	x	3.1	x	-1.4
O=C(NCCN1CCN(C(=O)Nc2ccccc2)CC1)Nc1ccccc1	0.0	3.4	-9.2	8.0	11.8	112.1*
O=S(=O)(Nc1ccc(-c2cnco2)cc1)c1ccccc1	x	22.3	-3.7	9.8	2.2	30.6*
CN(CC(=O)Nc1cccnc1)S(=O)(=O)c1ccccc1	-2.0	3.3	63.5*	3.1	-0.6	1.8
COc1ccc(N(CC(=O)NCc2ccccc2OC)S(=O)(=O)c2ccc(C)cc2)cc1Cl	x	7.1	x	4.9	x	7.0
O=C1/C(=C/c2ccc(O)c([N+](=O)[O-])c2)SC(=S)N1Cc1ccccc1	-2.0	-9.1	13.4	-6.4	56.4*	-11.4
SMILES	Mcl-1 Bim block	MCL1 BIM primary	Mcl1 Bid PPI	GLD-1 TGE inh	Mcl1 Noxa PPI	Bcl-xL primary
CC(=O)NCCc1c(C)n(Cc2ccccc2)c2ccccc12	x	9.1	x	1.6	x	5.2
Cc1cccc(OCC(=O)Nc2ccccc2C(=O)N2CCOCC2)c1	-3.0	3.7	-30.1	-0.5	59.3*	1.9
CCc1nnc(NS(=O)(=O)c2ccc(NC(=S)NC(=O)/C=C/c3ccc(F)cc3)cc2)s1	-5.0	12.0	-30.7	-0.2	61.2*	11.7
O=C(/C=C/c1ccc(Br)o1)Nc1nnc(C2CC2)s1	x	3.6	18.1	-6.0	61.8*	-0.6
COc1cc(OC)cc(C(=O)N2CCC(N3CCN(c4ccccc4OC)CC3)CC2)c1	-4.0	-1.0	57.2*	2.8	13.8	1.7
COc1ccc(Cl)cc1-n1c(C)cc(C(=O)O)c1C	-170.0	-10.6	-73.4	3.4	-0.1	-2.1
CSCC[C@H](NC(=O)OC(C)(C)C)c1nnc(SCC(=O)N(C)C)o1	2.0	-5.6	-49.0	-3.4	67.4*	0.8
COc1cc(C(=O)NCCOc2ccc(Cl)cc2)ccc1OCc1c(C)noc1C	x	-0.4	x	1.5	x	-1.8
CCOC(=O)CSc1n[nH]c(-c2cccnc2)n1	0.0	-2.7	-6.0	-1.4	52.6*	-0.5
CC(=O)Oc1c(Cl)cc(N(C(C)=O)S(=O)(=O)c2ccccc2)c2ccccc12	x	4.3	x	2.8	x	3.2
CC(C)C(NC(=O)Cc1ccccc1)C(=O)N1CCN(c2cccc(Cl)c2)CC1 (stereo not drawn)	x	1.8	x	13.2	x	-0.4
COc1cc(C(=O)NNC(=O)c2ccccc2OCc2c(C)noc2C)cc(OC)c1OC	x	-6.7	x	-6.9	x	-4.1
CC(NC(N)=O)C(=O)Nc1ccc(Cl)c(S(=O)(=O)Nc2ccc(Br)cc2)c1 (stereo not drawn)	-1.0	-1.5	-4.4	-2.3	56.9*	1.2
O=C(O)c1ccccc1NC(=S)NC(=O)c1sc2ccccc2c1Cl	-9.0	13.6	-0.1	-0.8	57.8*	12.5
Cc1cc(C)c(S(=O)(=O)/N=C2\C=CC(=O)C(Cl)=C2)c(C)c1	1.0	32.1	46.7	-0.4	95.5*	15.8
Cc1cc(C)c(C2=CC(c3ccccc3)n3ncnc3N2)cc1C (stereo not drawn)	x	-0.9	x	8.6	x	5.1
CCOc1ccccc1N1CCN(CC(=O)Nc2cc(C)on2)CC1	0.0	10.1	-19.9	8.8	7.8	2.4
O=C(CN1C(=O)c2ccccc2C1=O)Nc1cccnc1	-4.0	8.5	-11.7	2.2	12.6	9.6
Cc1ccc(C(C)C)cc1NC(=O)Nc1ccc([N+](=O)[O-])cc1	x	-3.9	85.1*	4.0	17.6	-7.5
CCc1nnc(NC(=O)c2ccc(-c3ccccc3Cl)o2)s1	1.0	5.0	52.8*	9.4	19.8	2.3
N#Cc1cc2ccccc2nc1SCC(=O)Nc1ccc(S(=O)(=O)N2CCCC2)cc1	-1.0	-26.3	-36.2	45.4*	-75.2	-12.3
CCc1cc(C(=O)N=Nc2c(O)[nH]c3ccc([N+](=O)[O-])cc23)c2ccccc2n1	-1.0	38.0	-48.2	-6.7	92.2*	11.8
